Results: the supplement of paper PMC8371130
Counter-ions that a name gives are not always drawn.

test system: HL-1; assay: relative cell viability (CellTiter-Glo) vs DMSO control (% of DMSO control); higher = more viable cells; conditions: oxygen condition: hypoxia 48 h (1% O2) + reoxygenation 24 h; 1000 nM
Procedure, shortened: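 HL-1 mouse atrial cardiomyocytes were plated in 384-well plates at 1000 cells per well together with compounds at 40, 200, 1000 or 5000 nM in 0.01% DMSO. One day later, cells went to a hypoxic workstation (1% O2) for 48 h, then were reoxygenated for 24 h in a normal incubator, or stayed in normoxia for the same time. Cell viability was read by CellTiter-Glo luminescence and normalised to vehicle-treated control cells.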

Structure (SMILES) | relative cell viability
NC(=O)NO [Hydroxyurea] | 109
Cc1onc(-c2ccccc2)c1C(=O)N[C@@H]1C(=O)N2[C@@H]1SC(C)(C)[C@@H]2C(=O)O [Oxacillin sodium monohydrate] | 96.5
CC(C)(C(=O)O)c1ccc(C(O)CCCN2CCC(C(O)(c3ccccc3)c3ccccc3)CC2)cc1 (centres undefined) [Fexofenadine HCl] | 99.8
CN(C)CCCN1c2ccccc2CCc2ccccc21 [Imipramine HCl] | 96.2
CCC[C@H](N[C@@H](C)C(=O)N1[C@H](C(=O)O)C[C@@H]2CCCC[C@@H]21)C(=O)OCC [Perindopril Erbumine] | 107
COc1ccccc1OCCNCC(O)COc1cccc2[nH]c3ccccc3c12 (centres undefined) [Carvedilol] | 107
NCC(=O)CCC(=O)O [5-Aminolevulinic acid hydrochloride] | 105
CCNC(=O)CCC/C=C\C[C@@H]1[C@@H](/C=C/[C@@H](O)CCc2ccccc2)[C@H](O)C[C@@H]1O [Bimatoprost] | 108
Nc1nnc(-c2cccc(Cl)c2Cl)c(N)n1 [Lamotrigine] | 108
CNCC[C@@H](Oc1ccccc1C)c1ccccc1 [Atomoxetine HCl] | 108
Clc1ccc2nsnc2c1NC1=NCCN1 [Tizanidine HCl] | 106
CC(C)c1c(C(=O)Nc2ccccc2)c(-c2ccccc2)c(-c2ccc(F)cc2)n1CC[C@@H](O)C[C@@H](O)CC(=O)O [Atorvastatin calcium] | 102
C[C@@H]1CCN(C(=O)CC#N)C[C@@H]1N(C)c1ncnc2[nH]ccc12 [Tofacitinib citrate] | 100
CCN(Cc1ccncc1)C(=O)C(CO)c1ccccc1 (centres undefined) [Tropicamide] | 101
N=C(N)NC(=O)c1nc(Cl)c(N)nc1N [Amiloride hydrochloride] | 100
NCCCC(O)(P(=O)(O)O)P(=O)(O)O [Alendronate] | 106
CC(=O)Oc1ccccc1C(=O)O [Aspirin] | 90.7

Structure (SMILES) | relative cell viability
NC(=O)N1c2ccccc2CC(=O)c2ccccc21 [Oxcarbazepine] | 116
CC(=O)OCC(=O)[C@@]12OC(C)(C)O[C@@H]1C[C@H]1[C@@H]3C[C@H](F)C4=CC(=O)C=C[C@]4(C)[C@@]3(F)[C@@H](O)C[C@@]12C [Fluocinonide] | 89.8
CC(=O)[C@H]1CC[C@H]2[C@@H]3CC=C4C[C@@H](O)CC[C@]4(C)[C@H]3CC[C@]12C [Pregnenolone] | 106
CCCOc1ccc(C(=O)OCCN(CC)CC)cc1N [Proparacaine HCl] | 97.8
C=CC[C@@H]1/C=C(\C)C[C@H](C)C[C@H](OC)[C@H]2O[C@@](O)(C(=O)C(=O)N3CCCC[C@H]3C(=O)O[C@H](/C(C)=C/[C@@H]3CC[C@@H](O)[C@H](OC)C3)[C@H](C)[C@@H](O)CC1=O)[C@H](C)C[C@@H]2OC | 102
O=C(Nc1ccc([N+](=O)[O-])cc1Cl)c1cc(Cl)ccc1O [Niclosamide] | 58.1
CCCCCCCCOc1ccccc1C(=O)Nc1ccc(C(=O)OCC[N+](C)(CC)CC)cc1 [Otilonium Bromide] | 108
C#C[C@]1(OC(C)=O)CC[C@H]2[C@@H]3CCC4=C[C@@H](OC(C)=O)CC[C@@H]4[C@H]3CC[C@@]21C [Ethynodiol diacetate] | 113
N[C@@H]1CN(c2c(F)cc3c(=O)c(C(=O)O)cn([C@@H]4C[C@@H]4F)c3c2Cl)CC12CC2 [Sitafloxacin hydrate] | 104
CCCCCCNC(=O)n1cc(F)c(=O)[nH]c1=O [Carmofur] | 51.6
CCCC(CCC)C(=O)O [Divalproex sodium] | 102
c1ccc2c(CC3=NCCN3)cccc2c1 [Naphazoline hydrochloride] | 106
C[C@]12CC[C@@H]3c4ccc(O)cc4C[C@@H](CCCCCCCCC[S+]([O-])CCCC(F)(F)C(F)(F)F)[C@H]3[C@@H]1CC[C@@H]2O (some centres undefined) [Fulvestrant] | 110
N=C(N)Nc1ccc(C(=O)Oc2ccc3cc(C(=N)N)ccc3c2)cc1 [Nafamostat mesylate] | 108
Cc1cn([C@H]2C[C@H](N=[N+]=[N-])[C@@H](CO)O2)c(=O)[nH]c1=O [Zidovudine] | 119
O=C(O)Cc1cc(I)c(Oc2ccc(O)c(I)c2)c(I)c1 [Tiratricol] | 104
C[C@@H](Oc1cc(-c2cnn(C3CCNCC3)c2)cnc1N)c1c(Cl)ccc(F)c1Cl [Crizotinib] | 99.2
